Experimental data published in the supplement of paper PMC6555819.

Legend:
Experiment in all cases: PBM binding z-score (relative to random genomic background probes); higher = stronger binding; sequences stand for … in GC…GCGATTGACAGCGTAGAATGAAGG
[1] = system: FXR:RXRa (NR concentration 270 nM, RXRa partner concentration 90 nM)
In short: (§1)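 Antibodies against each partner of ligand-free nuclear receptor dimers (one per run) detected binding on custom Agilent 4×180K protein-binding microarrays after 1 h incubation. The double-stranded probes had 34-nt variable regions carrying direct-repeat seeds, single-nucleotide variants, half-site ablations and random human genomic background sequences. Binding z-scores, from regression-normalized fluorescence, use the random background probes as reference.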

[2] = system: LXRa:RXRa (NR concentration 270 nM, RXRa partner concentration 90 nM)
In short: as §1

[3] = system: LXRa homodimer (NR concentration 270 nM)
In short: as §1

[4] = system: LXRb:RXRa (NR concentration 270 nM, RXRa partner concentration 90 nM)
In short: as §1

[5] = system: LXRb homodimer (NR concentration 270 nM)
In short: as §1

[6] = system: PPARa:RXRa (NR concentration 270 nM, RXRa partner concentration 90 nM)
In short: as §1

[7] = system: PPARg:RXRa (NR concentration 180 nM, RXRa partner concentration 90 nM)
In short: as §1

[8] = system: PPARg:RXRa 270nM:90nM, anti-RXR (NR concentration 270 nM, RXRa partner concentration 90 nM)
In short: as §1

[9] = system: PPARg:RXRa 30nM:10nM, anti-RXR (NR concentration 30 nM, RXRa partner concentration 10 nM)
In short: as §1

[10] = system: PPARg:RXRa 90nM:30nM, anti-RXR (NR concentration 90 nM, RXRa partner concentration 30 nM)
In short: as §1

[11] = system: PPARg:RXRa DBDmut IVT, anti-RXR (DBD mutation: RXRa K156A/R161A, NR concentration 270 nM, RXRa partner concentration 90 nM)
In short: as §1

[12] = system: PPARg:RXRa IVT, anti-PPARg (NR concentration 270 nM, RXRa partner concentration 90 nM)
In short: as §1

[13] = system: PPARg DBDmut:RXRa IVT, anti-PPARg (DBD mutation: PPARg1 K132A/R137A, NR concentration 270 nM, RXRa partner concentration 90 nM)
In short: as §1

[14] = system: PPARg DBDmut IVT, anti-PPARg (DBD mutation: PPARg1 K132A/R137A, NR concentration 270 nM)
In short: as §1

[15] = system: PPARg homodimer (NR concentration 180 nM)
In short: as §1

[16] = system: PXR:RXRa (NR concentration 270 nM, RXRa partner concentration 90 nM)
In short: as §1

[17] = system: PXR homodimer (NR concentration 270 nM)
In short: as §1

[18] = system: RARa:RXR (NR concentration 270 nM, RXRa partner concentration 90 nM)
In short: as §1

[19] = system: RARa homodimer (NR concentration 270 nM)
In short: as §1

[20] = system: RARb:RXRa (NR concentration 270 nM, RXRa partner concentration 90 nM)
In short: as §1

Row | Sequence | PBM binding z-score [1] | PBM binding z-score [2] | PBM binding z-score [3] | PBM binding z-score [4] | PBM binding z-score [5] | PBM binding z-score [6] | PBM binding z-score [7] | PBM binding z-score [8] | PBM binding z-score [9] | PBM binding z-score [10] | PBM binding z-score [11] | PBM binding z-score [12] | PBM binding z-score [13] | PBM binding z-score [14] | PBM binding z-score [15] | PBM binding z-score [16] | PBM binding z-score [17] | PBM binding z-score [18] | PBM binding z-score [19] | PBM binding z-score [20]
1 | GATACAGCGTCAAGGCCAGAGTACGCGTATTGAT | -0.565 | -0.762 | -0.347 | -0.832 | -0.969 | -0.514 | 0.602 | -0.494 | -0.309 | -0.649 | -0.697 | -0.358 | -0.853 | -0.941 | -0.474 | -0.434 | -0.406 | -0.6 | -0.441 | 0.0727
2 | TCAATTAGTTGATTAGGGCAACCGAAACAGCGGA | 0.579 | 0.188 | -0.056 | 0.445 | -0.277 | 0.882 | 0.217 | 1.6 | 3.41 | 2.45 | 2.01 | 1.32 | 0.608 | 0.646 | -0.173 | 0.326 | 0.219 | 0.567 | 0.493 | 0.665
3 | GGAACGAGGGCATTCGAGTTGATAGAATGGCGAT | 1.44 | 1.37 | -0.262 | 0.195 | -0.719 | 1.27 | 0.965 | 0.758 | 0.0506 | 0.303 | 2.73 | 1.93 | -0.165 | -0.814 | -0.265 | 3.87 | 1.31 | 0.709 | -0.629 | 1.69
4 | CCTACTGGGCCACGAAAGGTCATTGCTTCAGTGA | 3.92 | 5.22 | 5.24 | 4.45 | 0.134 | 4.62 | 4.49 | 4.91 | 2.15 | 4.17 | 5.37 | 5.7 | 1.88 | 1.06 | 3.27 | 5.56 | 2.05 | 5.35 | 1.56 | 3.94
5 | TCTGCTAGGTCAACGATGGGCAGCTAATCTGCTA | 3.19 | 2.29 | -0.252 | 1.2 | -0.397 | 2.94 | 2.47 | 3.01 | 1.85 | 2.49 | 4.14 | 4 | 1.49 | -0.401 | 0.59 | 0.836 | -1.21 | 1.73 | -1.18 | 4.19
6 | TCTAGTTGGTCGAAGGTCACACACTCGAAATGCG | 2.91 | 3.2 | 1.24 | 3.38 | 0.802 | 4.57 | 7.43 | 7.58 | 6.89 | 7.98 | 1.87 | 3.68 | 1.01 | 1.13 | 3.06 | 3.66 | 1.06 | 4.17 | 1.25 | 3.51
7 | ATACCAAAGTGATCGTGAGGTCGTTGATACTAAC | 1.23 | 0.707 | 0.848 | 0.923 | -0.182 | 0.935 | 0.235 | 0.258 | 0.0966 | -0.173 | -0.498 | 0.345 | 0.693 | 0.857 | 0.565 | 1.86 | 1.59 | 1.59 | 0.386 | 0.514
8 | CCGACTGGGGCCAAGGTTACCATACTCAGTACGA | 0.714 | 0.334 | -0.174 | 0.728 | -0.267 | 1.91 | 3.85 | 4.51 | 1.74 | 3.8 | 0.261 | 1.58 | -1.03 | -0.715 | 0.238 | 0.644 | 0.142 | 1.14 | -0.0443 | 1.77
9 | CCGACTGGGGGATAAGGTTACCATAAGCCAGCCC | 0.506 | 2.65 | -0.0985 | 2.4 | 2.01 | 1.91 | 1.43 | 2.38 | 1.06 | 2.07 | 0.611 | 1.85 | 1.28 | 1.34 | 0.934 | 1.15 | -0.306 | 1.64 | 0.448 | 0.896
10 | AGAATGAAGTTATTAAGATCAGGGAATTGCGGTC | -0.377 | -0.535 | -0.241 | -0.514 | -0.42 | -0.386 | 0.173 | -0.222 | 0.106 | 0.114 | -0.0627 | -0.0866 | 0.409 | 0.313 | 0.538 | -0.219 | 0.044 | 0.183 | 0.224 | -0.286
11 | CGAACGACGGCATGAGTTGATAGCAAATGCCGAT | -0.791 | -1.12 | -0.686 | -1.11 | -1.32 | -1.22 | 0.598 | -0.893 | -0.557 | -0.878 | -1.05 | -1.08 | -1.17 | -0.517 | -0.497 | -0.722 | -0.155 | -0.909 | -0.629 | -1.05
12 | CCAGACAGGTGAGAAGGGAACTCAGCCTCGATTA | -0.0941 | -0.0473 | 0.111 | -0.208 | -0.526 | -0.0624 | 0.318 | 0.174 | -0.465 | -0.306 | 0.589 | 0.343 | -0.35 | -0.943 | 0.62 | -0.225 | 0.169 | -0.0265 | 0.727 | 0.228
13 | CCTACTGGGCCCTTCAGAGGTCATTGATCATATG | 2.3 | 3.83 | 5.02 | 3.34 | 0.134 | 3.32 | 0.503 | 1.95 | 0.162 | 0.866 | 0.668 | 1.66 | -0.729 | -0.628 | 3.64 | 4.97 | 1.92 | 4.84 | 0.707 | 2.58
14 | CCTACTGGGCCATTCAGAGGCCATTGATCATATG | -0.101 | -0.261 | -0.0422 | -0.326 | -0.546 | 0.543 | 0.541 | 0.6 | -0.265 | 0.287 | 4.1 | 3.43 | -0.542 | -0.403 | 0.212 | -0.174 | -0.0574 | -0.153 | -0.498 | 0.712
